Data published in PubChem BioAssay (EPA / NIEHS).
Calls of active or inactive are those of the source. Rule for the calls: active = hit-call score of the fitted dose curve at least 0.9, where 1 is the maximum; inactive = score below 0.9.

Key:
[1] = biological target: CCAAT/enhancer-binding protein beta (Homo sapiens) (UniProt P17676); test: ATG_C_EBP_CIS: Attagene CIS-FACTORIAL HepG2 Assay for human CCAAT/Enhancer Binding Protein (C/EBP) beta (AID 2282927); conditions: HepG2 Attagene cis-factorial transcription factor reporter; actives raise or lower the signal
CCAAT/enhancer-binding protein beta (Homo sapiens), sequence (P17676 whole entry, looked up, the tested form may be a part): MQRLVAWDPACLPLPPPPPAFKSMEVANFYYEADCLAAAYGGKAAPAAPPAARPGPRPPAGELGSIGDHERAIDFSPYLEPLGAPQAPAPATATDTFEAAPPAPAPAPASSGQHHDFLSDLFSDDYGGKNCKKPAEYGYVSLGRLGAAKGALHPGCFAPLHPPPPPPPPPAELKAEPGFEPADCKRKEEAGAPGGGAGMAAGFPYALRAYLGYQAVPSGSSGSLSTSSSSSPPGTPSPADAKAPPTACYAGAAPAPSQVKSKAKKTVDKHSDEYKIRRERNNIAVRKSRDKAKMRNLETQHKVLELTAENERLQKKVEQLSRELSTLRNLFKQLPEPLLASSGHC
In short: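 Chemical-treated HepG2 cells (24 h) bearing cis-regulated reporter constructs were processed for total RNA, then reverse transcription, PCR amplification, fluorescent primer extension and fragment analysis; gain- and loss-of-signal were fitted against DMSO.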

[2] = ATG_CMV_CIS: Attagene CIS-FACTORIAL HepG2 Assay for human CMV (Internal Marker) (AID 2282928); conditions: HepG2 CMV promoter reporter, transcription factor profiling; actives raise or lower the signal;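 note: endpoint acts as a background internal control marker rather than a target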
In short: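 Endogenous transcription factor activity read in HepG2 via transfected cis-promoter reporter units. After 24 h dosing, reporter mRNA measured by RT-PCR/capillary electrophoresis; gain or loss of signal fit relative to DMSO.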

[3] = ATG_DR4_LXR_CIS: Attagene CIS-FACTORIAL HepG2 Assay for human Liver X Receptor (LXR), DR4 submotif (AID 2282929); conditions: HepG2 Attagene DR4 cis-reporter, mRNA transcription; actives raise or lower the signal
In short: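 Total RNA from 24 h-treated, MRTU-transfected HepG2 cells underwent reverse transcription, PCR, fluorescent primer extension and restriction digestion before capillary electrophoresis. Both increases and decreases in reporter signal were fitted against DMSO.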

[4] = ATG_AP_1_CIS: Attagene CIS-FACTORIAL HepG2 Assay for human Activator Protein 1 (AP-1) (AID 2282931); conditions: HepG2 Attagene cis-factorial AP-1 reporter mRNA; actives raise or lower the signal
In short: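 HepG2, transient cis-reporter transfection; 24 h; readout RT-PCR/CE fluorescence; DMSO baseline, gain and loss fitted.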

[5] = ATG_AP_2_CIS: Attagene CIS-FACTORIAL HepG2 Assay for human Activator Protein 2 (AP-2) (AID 2282932); conditions: HepG2 AP-2 cis-reporter, Attagene transcription factor profiling; actives raise or lower the signal
In short: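 HepG2 cells were transiently transfected with multiple cis-promoter reporter transcription units and dosed for 24 h. Reporter mRNA was measured by RT-PCR with capillary electrophoresis fluorescence; bidirectional fits relative to DMSO baseline.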

[6] = ATG_BRE_CIS: Attagene CIS-FACTORIAL HepG2 Assay for human Bone Morphogenetic Protein (BMP) Response Element (BRE) (AID 2282933); conditions: HepG2 BMP response element reporter, Attagene transcription factor profiling; actives raise or lower the signal
In short: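 HepG2 cells transiently transfected with CIS reporter units (endogenous TF activity, BMP response element), dosed 24 h. Reporter mRNA quantified by RT-PCR, fluorescent labelling and capillary electrophoresis; bidirectional fit vs DMSO baseline.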

[7] = biological target: Transcription factor E2F1 (Homo sapiens) (UniProt Q01094); test: ATG_E2F_CIS: Attagene CIS-FACTORIAL HepG2 Assay for human E2F Transcription Factor 1 (AID 2282935); conditions: HepG2 Attagene cis-reporter, E2F reporter RNA transcripts; actives raise or lower the signal
Transcription factor E2F1 (Homo sapiens), sequence (Q01094 whole entry, looked up): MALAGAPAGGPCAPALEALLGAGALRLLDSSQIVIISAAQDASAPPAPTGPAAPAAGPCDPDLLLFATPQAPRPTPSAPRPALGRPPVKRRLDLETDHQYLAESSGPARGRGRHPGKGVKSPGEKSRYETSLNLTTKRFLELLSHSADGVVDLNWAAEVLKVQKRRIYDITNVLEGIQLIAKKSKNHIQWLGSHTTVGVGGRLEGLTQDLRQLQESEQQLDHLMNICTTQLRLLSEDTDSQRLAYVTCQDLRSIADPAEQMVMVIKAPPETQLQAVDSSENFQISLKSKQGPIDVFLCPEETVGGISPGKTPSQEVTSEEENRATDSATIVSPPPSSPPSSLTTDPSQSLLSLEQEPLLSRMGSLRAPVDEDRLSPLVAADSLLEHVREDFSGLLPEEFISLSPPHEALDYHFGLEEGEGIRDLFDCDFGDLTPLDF
In short: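 HepG2 cells transiently transfected with multiplexed cis-element reporter units, dosed for 24 h. Reporter mRNA measured by RT-PCR, 6-FAM primer-extension labeling, HpaI digestion and capillary electrophoresis; bidirectional fit versus DMSO baseline.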

[8] = ATG_E_Box_CIS: Attagene CIS-FACTORIAL HepG2 Assay for human Enhancer Box (E-box) (AID 2282936); conditions: HepG2 E-box cis-reporter transcription, actives raise or lower the signal
In short: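 HepG2 cells transiently transfected with multiplexed cis-element reporter units sensing endogenous transcription factor activity; 24 h compound exposure. Reporter mRNA measured by RT-PCR, 6-FAM primer extension, HpaI digestion and capillary electrophoresis; bidirectional fit versus DMSO.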

[9] = ATG_M_61_CIS: Attagene CIS-FACTORIAL HepG2 Assay for M61 Transcription Factor (Internal Marker) (AID 2282937); conditions: HepG2 Attagene CIS-FACTORIAL M61 internal marker reporter; actives raise or lower the signal
In short: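 Transfect HepG2 with MRTUs; dose 24 h; isolate RNA; reverse-transcribe with DNase I treatment; PCR-amplify, FAM-label and cut with HpaI for 2 h at 37 C; resolve by CE. Bidirectional fitting against DMSO.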

[10] = ATG_EGR_CIS: Attagene CIS-FACTORIAL HepG2 Assay for human Early Growth Response 1 (EGR1) (AID 2282938); conditions: HepG2 Attagene CIS-FACTORIAL EGR reporter mRNA; actives raise or lower the signal
In short: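 After a 24 h treatment of transiently transfected HepG2 cells, total RNA was reverse-transcribed and reporter sequences PCR-amplified, labelled and run on capillary electrophoresis. Reporters sit under cis-regulatory promoters sensing endogenous factors.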

[11] = ATG_Ets_CIS: Attagene CIS-FACTORIAL HepG2 Assay for human Erythroblast Transformation Specific (ETS) (AID 2282941); conditions: HepG2 ETS cis-reporter transcription, actives raise or lower the signal
In short: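 Steps: transfect HepG2 with multiple reporter units; treat compound 24 h; isolate RNA, DNase-treat, reverse-transcribe; PCR-amplify, label with 6-FAM, digest with HpaI; separate by capillary electrophoresis. Activity fitted both directions versus DMSO.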

[12] = ATG_GATA_CIS: Attagene CIS-FACTORIAL HepG2 Assay for human GATA Binding Protein (AID 2282944); conditions: HepG2 GATA cis-element reporter, Attagene multiplex mRNA; actives raise or lower the signal
In short: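 HepG2 cells transiently transfected with multiplexed cis-element reporter units measure endogenous GATA activity; after 24 h compound exposure, reporter mRNA quantified by RT-PCR and capillary electrophoresis. Changes fitted in both directions vs DMSO.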

[13] = ATG_GLI_CIS: Attagene CIS-FACTORIAL HepG2 Assay for human Zinc Finger Protein GLI1 (AID 2282945); conditions: HepG2, Attagene cis-factorial reporter mRNA, GLI element; actives raise or lower the signal
In short: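 HepG2 cells transiently transfected with cis-promoter multiplexed reporter units report endogenous transcription factor activity. After 24 h chemical exposure, reporter mRNA was quantified by RT-PCR, 6-FAM labelling, HpaI digestion and capillary electrophoresis, with bidirectional fitting against DMSO.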

[14] = ATG_ISRE_CIS: Attagene CIS-FACTORIAL HepG2 Assay for human Interferon Regulatory Factor 1 (IRF1) binding to an Interferon-Stimulated Response Element (ISRE) (AID 2282948); conditions: HepG2 ISRE cis-reporter (Attagene), mRNA transcription readout; actives raise or lower the signal
In short: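 Transfected HepG2 (multiple reporter transcription units, cis elements) dosed 24 h. RNA → oligo(dT) RT → PCR → 6-FAM primer extension → HpaI → CE. DMSO = negative control/baseline.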

[15] = ATG_M_32_CIS: Attagene CIS-FACTORIAL HepG2 Assay for M32 Transcription Factor (Internal Marker) (AID 2282949); conditions: HepG2 Attagene cis-factorial M32 reporter, mRNA; actives raise or lower the signal;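 note: background control marker of the multiplexed CIS panel rather than a real target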
In short: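 Internal background marker read-out: RT-PCR/capillary electrophoresis fluorescence of reporter transcripts from transiently transfected HepG2 cells after 24 h chemical exposure. Activity fitted bidirectionally relative to DMSO negative control.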

[16] = ATG_M_06_CIS: Attagene CIS-FACTORIAL HepG2 Assay for M06 Transcription Factor (Internal Marker) (AID 2282950); conditions: HepG2 Attagene CIS-FACTORIAL M06 internal marker reporter; actives raise or lower the signal
In short: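 Internal background marker within multiplexed cis-reporter HepG2 system. Cells transiently transfected, dosed 24 h; reporter mRNA measured by RT-PCR, HpaI digestion and capillary electrophoresis. Bidirectional fit relative to DMSO.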

[17] = biological target: Hepatocyte nuclear factor 6 (Homo sapiens) (UniProt Q9UBC0); test: ATG_HNF6_CIS: Attagene CIS-FACTORIAL HepG2 Assay for human Hepatocyte Nuclear Factor 6 (HNF6) (AID 2282952); conditions: HepG2 Attagene cis-factorial HNF6 reporter transcription; actives raise or lower the signal
Hepatocyte nuclear factor 6 (Homo sapiens), sequence (Q9UBC0 whole entry, looked up): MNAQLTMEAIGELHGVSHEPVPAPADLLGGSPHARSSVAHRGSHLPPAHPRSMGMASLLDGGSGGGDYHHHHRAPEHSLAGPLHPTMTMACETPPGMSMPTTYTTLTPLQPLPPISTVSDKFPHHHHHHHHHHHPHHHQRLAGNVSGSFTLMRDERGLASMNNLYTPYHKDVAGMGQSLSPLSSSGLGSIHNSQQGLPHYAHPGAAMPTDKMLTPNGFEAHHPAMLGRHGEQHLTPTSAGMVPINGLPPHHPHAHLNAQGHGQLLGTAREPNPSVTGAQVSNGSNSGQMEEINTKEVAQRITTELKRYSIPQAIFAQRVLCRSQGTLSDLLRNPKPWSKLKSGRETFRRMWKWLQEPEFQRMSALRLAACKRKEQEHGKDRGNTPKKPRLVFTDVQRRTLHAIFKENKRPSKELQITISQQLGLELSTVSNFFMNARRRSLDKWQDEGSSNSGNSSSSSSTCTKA
In short: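 Transiently transfected HepG2 cells expressing cis-regulated reporter transcription units were exposed to chemical for 24 h in a 24-well format. Reporter transcript abundance was determined by fluorescence capillary electrophoresis.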

[18] = ATG_MRE_CIS: Attagene CIS-FACTORIAL HepG2 Assay for human Metal Responsive Element (MRE) (AID 2282954); conditions: HepG2 MRE cis-reporter transcription, Attagene multiplex; actives raise or lower the signal
In short: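 HepG2 cells transiently transfected with multiple cis-element reporter units measure endogenous MTF1-driven transcription. After 24 h compound exposure, reporter mRNA is quantified by RT-PCR with 6-FAM labelling, HpaI digestion and capillary electrophoresis; bidirectional fits versus DMSO.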

[19] = ATG_PXRE_CIS: Attagene CIS-FACTORIAL HepG2 Assay for human Pregnane X Receptor Element (PXRE) (AID 2282957); conditions: HepG2 Attagene CIS-FACTORIAL PXRE reporter, mRNA; actives raise or lower the signal
In short: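 Cis-element reporter mRNA in human hepatoma HepG2 cells is measured 24 h post-dosing by RT-PCR, primer-extension labeling and capillary electrophoresis; gain or loss of signal is fitted relative to DMSO.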

[20] = ATG_Sox_CIS: Attagene CIS-FACTORIAL HepG2 Assay for human SRY-box transcription factor (SOX) (AID 2282960); conditions: HepG2 Attagene cis-factorial SOX reporter, mRNA; actives raise or lower the signal
In short: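 HepG2, cis reporter units, 24 h exposure. Reporter mRNA: RT-PCR → FAM labelling → HpaI → CE fluorescence. Bidirectional fit vs DMSO.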

Measured: AC50

CCCCCCC1CCOC1=O (stereo not given)
inactive: [1] | [2] | [3] | [4] | [5] | [6] | [7] | [8] | [9] | [10] | [11] | [12] | [13] | [14] | [15] | [16] | [17] | [18] | [20]
active: [19] 100 µM

CC(C)C#N
inactive: [1] | [2] | [3] | [4] | [5] | [6] | [7] | [8] | [9] | [10] | [11] | [12] | [13] | [14] | [15] | [16] | [17] | [18] | [20]
active: [19] 27.6 µM

C=CCc1ccc(OC(=O)Cc2ccccc2)c(OC)c1
active: [19] 8.28 µM
inactive: [1] | [2] | [3] | [4] | [5] | [6] | [7] | [8] | [9] | [10] | [11] | [12] | [13] | [14] | [15] | [16] | [17] | [18] | [20]

CN1C(=O)CCS(=O)(=O)C1c1ccc(Cl)cc1 (stereo not given)
inactive: [1] | [2] | [3] | [4] | [5] | [6] | [7] | [8] | [9] | [10] | [11] | [12] | [13] | [14] | [15] | [16] | [17] | [18] | [19] | [20]

CC1CCCC1.[C-]#[O+].[C-]#[O+].[C-]#[O+].[Mn]
active: [8] 16.8 µM | [14] 35.2 µM
inactive: [1] | [2] | [3] | [4] | [5] | [6] | [7] | [9] | [10] | [11] | [12] | [13] | [15] | [16] | [17] | [18] | [19] | [20]

Oc1cc(Cl)ccc1Cl
inactive: [1] | [2] | [3] | [4] | [5] | [6] | [7] | [8] | [9] | [10] | [11] | [12] | [13] | [14] | [15] | [16] | [17] | [18] | [20]
active: [19] 27.6 µM

CCOC(=O)NC(=S)Nc1ccccc1NC(=S)NC(=O)OCC
inactive: [1] | [2] | [3] | [4] | [5] | [6] | [7] | [8] | [9] | [10] | [11] | [12] | [13] | [14] | [15] | [16] | [17] | [18] | [20]
active: [19] 1.68 µM
